Article PMC7862700, “An all-to-all approach to the identification of sequence-specific readers for epigenetic DNA modifications on cytosine”

Legend:
Experiment in all cases: DAPPL (digital affinity profiling via proximity ligation, sequencing); 10 mM Tris-HCl pH 7.5, 50 mM NaCl, 1 mM DTT, 4% glycerol, room temperature, 30 min; GST-TFs on glutathione beads, 16-mer random dsDNA library, 0.1% formaldehyde crosslink after washing; high values mean tight binding
FLI1 = molecular target: T1, FLI1 (Homo sapiens, UniProt Q01543 1-452); details: protein: recombinant; tags: N-terminal GST; dsDNA, one strand shown
T1 sequence: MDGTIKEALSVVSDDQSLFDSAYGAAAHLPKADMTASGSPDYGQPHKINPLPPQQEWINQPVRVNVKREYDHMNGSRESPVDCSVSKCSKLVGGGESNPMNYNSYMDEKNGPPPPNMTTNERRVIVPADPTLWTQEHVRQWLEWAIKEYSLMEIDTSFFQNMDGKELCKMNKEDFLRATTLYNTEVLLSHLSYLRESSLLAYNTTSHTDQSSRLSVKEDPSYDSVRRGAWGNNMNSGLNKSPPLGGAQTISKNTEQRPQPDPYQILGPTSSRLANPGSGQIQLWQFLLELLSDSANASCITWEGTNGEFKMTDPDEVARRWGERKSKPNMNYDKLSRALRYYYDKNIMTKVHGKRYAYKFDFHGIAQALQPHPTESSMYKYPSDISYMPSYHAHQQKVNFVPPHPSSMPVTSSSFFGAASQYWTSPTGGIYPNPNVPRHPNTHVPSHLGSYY
Method in brief: (§1)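 Sequencing on an Illumina NextSeq500 followed washing, crosslinking with 0.1% formaldehyde, proximity ligation (BsaI/T4 ligase, 1 h, 37 °C) and PCR amplification of pools that had been incubated for 30 min at room temperature with 200 nmole of a random double-stranded 16-mer DNA library in Tris/NaCl/DTT/glycerol buffer. Each pool held DNA-barcoded human transcription factors, expressed in yeast as GST fusions and captured on glutathione beads, plus a tag-only sample. Binding signal is a hexamer's read frequency for a factor divided by its frequency in the tag-only sample.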

ELK1 = molecular target: T2, ELK1 (Homo sapiens, UniProt P19419 1-428); details: protein: recombinant; tags: N-terminal GST; dsDNA, one strand shown
T2 sequence: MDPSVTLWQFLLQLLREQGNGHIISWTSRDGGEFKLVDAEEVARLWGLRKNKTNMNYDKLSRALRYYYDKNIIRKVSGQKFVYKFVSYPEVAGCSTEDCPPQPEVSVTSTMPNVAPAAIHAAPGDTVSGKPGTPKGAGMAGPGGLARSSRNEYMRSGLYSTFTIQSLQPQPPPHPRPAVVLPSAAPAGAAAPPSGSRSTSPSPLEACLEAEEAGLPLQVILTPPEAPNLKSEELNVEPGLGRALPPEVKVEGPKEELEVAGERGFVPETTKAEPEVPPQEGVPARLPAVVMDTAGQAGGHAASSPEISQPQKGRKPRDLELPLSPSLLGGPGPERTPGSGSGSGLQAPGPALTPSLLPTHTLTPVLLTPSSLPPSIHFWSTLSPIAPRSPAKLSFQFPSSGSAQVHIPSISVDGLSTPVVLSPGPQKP
Method in brief: as §1

GABPA = molecular target: T3, GABPA (Homo sapiens, UniProt Q06546 1-454); details: protein: recombinant; tags: N-terminal GST; dsDNA, one strand shown
T3 sequence: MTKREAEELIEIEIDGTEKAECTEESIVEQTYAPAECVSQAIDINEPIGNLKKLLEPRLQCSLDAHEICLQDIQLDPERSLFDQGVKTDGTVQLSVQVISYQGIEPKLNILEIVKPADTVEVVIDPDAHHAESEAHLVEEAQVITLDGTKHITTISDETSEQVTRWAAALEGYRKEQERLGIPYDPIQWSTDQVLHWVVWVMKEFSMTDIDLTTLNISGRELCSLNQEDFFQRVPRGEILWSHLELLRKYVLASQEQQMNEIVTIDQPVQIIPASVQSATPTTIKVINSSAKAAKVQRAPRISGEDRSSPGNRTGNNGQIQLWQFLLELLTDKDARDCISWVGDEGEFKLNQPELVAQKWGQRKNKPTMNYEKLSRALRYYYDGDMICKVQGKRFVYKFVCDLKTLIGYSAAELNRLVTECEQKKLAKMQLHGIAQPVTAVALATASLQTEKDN
Method in brief: as §1

ERG = molecular target: T4, ERG (Homo sapiens, UniProt P11308 1-479); details: protein: recombinant; tags: N-terminal GST; dsDNA, one strand shown
T4 sequence: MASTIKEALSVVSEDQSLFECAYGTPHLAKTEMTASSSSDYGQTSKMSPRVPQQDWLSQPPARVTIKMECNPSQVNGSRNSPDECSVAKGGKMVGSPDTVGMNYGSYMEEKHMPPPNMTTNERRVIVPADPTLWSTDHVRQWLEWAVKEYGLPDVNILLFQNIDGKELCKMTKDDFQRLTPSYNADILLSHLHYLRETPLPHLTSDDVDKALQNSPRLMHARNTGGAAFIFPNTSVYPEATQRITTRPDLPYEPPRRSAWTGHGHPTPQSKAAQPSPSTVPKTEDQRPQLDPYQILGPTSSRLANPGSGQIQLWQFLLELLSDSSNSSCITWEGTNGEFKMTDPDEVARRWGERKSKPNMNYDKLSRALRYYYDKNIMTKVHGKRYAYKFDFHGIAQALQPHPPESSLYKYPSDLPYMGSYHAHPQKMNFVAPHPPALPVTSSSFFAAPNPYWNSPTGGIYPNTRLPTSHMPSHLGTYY
Method in brief: as §1

ELF1 = ELF1 (Homo sapiens, UniProt P32519 1-619); details: protein: recombinant; tags: N-terminal GST; dsDNA, one strand shown
Method in brief: as §1

EHF = molecular target: T5, EHF (Homo sapiens, UniProt Q9NZC4 1-300); details: protein: recombinant; tags: N-terminal GST; dsDNA, one strand shown
T5 sequence: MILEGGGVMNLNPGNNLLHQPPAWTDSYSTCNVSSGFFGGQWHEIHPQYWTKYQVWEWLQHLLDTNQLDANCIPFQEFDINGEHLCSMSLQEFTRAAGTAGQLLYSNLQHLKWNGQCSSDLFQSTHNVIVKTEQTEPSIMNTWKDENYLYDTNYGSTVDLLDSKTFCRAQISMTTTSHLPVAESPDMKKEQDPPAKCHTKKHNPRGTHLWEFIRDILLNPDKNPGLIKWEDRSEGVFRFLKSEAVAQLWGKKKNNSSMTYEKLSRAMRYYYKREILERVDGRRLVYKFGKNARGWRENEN
Method in brief: as §1

SPI1 = SPI1 (Homo sapiens, UniProt P17947 1-270); details: protein: recombinant; tags: N-terminal GST; dsDNA, one strand shown
Method in brief: as §1

SPIB = SPIB (Homo sapiens, UniProt Q01892 1-262); details: protein: recombinant; tags: N-terminal GST; dsDNA, one strand shown
Method in brief: as §1

ELK3 = molecular target: T6, ELK3 (Homo sapiens, UniProt P41970 1-407); details: protein: recombinant; tags: N-terminal GST; dsDNA, one strand shown
T6 sequence: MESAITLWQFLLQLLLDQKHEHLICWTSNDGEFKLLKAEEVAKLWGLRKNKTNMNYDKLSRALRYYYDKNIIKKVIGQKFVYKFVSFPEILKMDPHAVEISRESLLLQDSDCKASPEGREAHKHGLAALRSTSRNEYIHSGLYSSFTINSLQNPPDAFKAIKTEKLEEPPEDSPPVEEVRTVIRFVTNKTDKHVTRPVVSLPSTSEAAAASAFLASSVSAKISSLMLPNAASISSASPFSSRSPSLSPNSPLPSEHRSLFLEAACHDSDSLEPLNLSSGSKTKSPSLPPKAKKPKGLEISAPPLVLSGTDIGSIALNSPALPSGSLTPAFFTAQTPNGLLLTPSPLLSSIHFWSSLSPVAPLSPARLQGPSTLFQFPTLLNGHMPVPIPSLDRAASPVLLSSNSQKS
Method in brief: as §1

FEV = molecular target: T7, FEV (Homo sapiens, UniProt Q99581 1-238); details: protein: recombinant; tags: N-terminal GST; dsDNA, one strand shown
T7 sequence: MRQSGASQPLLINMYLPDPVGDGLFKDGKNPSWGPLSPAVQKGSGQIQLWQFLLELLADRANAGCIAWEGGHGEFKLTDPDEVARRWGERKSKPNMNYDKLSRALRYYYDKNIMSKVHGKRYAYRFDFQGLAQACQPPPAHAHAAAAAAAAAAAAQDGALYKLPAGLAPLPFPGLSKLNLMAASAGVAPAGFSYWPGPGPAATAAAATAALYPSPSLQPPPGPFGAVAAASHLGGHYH
Method in brief: as §1

ETV5 = ETV5 (Homo sapiens, UniProt P41161 1-510); details: protein: recombinant; tags: N-terminal GST; dsDNA, one strand shown
Method in brief: as §1

HSF1 = HSF1 (Homo sapiens, UniProt Q00613 1-529); details: protein: recombinant; tags: N-terminal GST; chain copies: 3; dsDNA, one strand shown
Method in brief: as §1

SPIC = molecular target: T8, SPIC (Homo sapiens, UniProt Q8N5J4 1-248); details: protein: recombinant; tags: N-terminal GST; dsDNA, one strand shown
T8 sequence: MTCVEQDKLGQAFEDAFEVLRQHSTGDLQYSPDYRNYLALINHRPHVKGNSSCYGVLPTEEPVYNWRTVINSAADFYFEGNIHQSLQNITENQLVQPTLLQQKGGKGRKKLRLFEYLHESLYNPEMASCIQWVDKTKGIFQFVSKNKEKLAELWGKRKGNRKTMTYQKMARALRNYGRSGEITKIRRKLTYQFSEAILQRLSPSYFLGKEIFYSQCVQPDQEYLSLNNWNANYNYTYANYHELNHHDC
Method in brief: as §1

ELF4 = ELF4 (Homo sapiens, UniProt Q99607 1-663); details: protein: recombinant; tags: N-terminal GST; dsDNA, one strand shown
Method in brief: as §1

ELK4 = molecular target: T9, ELK4 (Homo sapiens, UniProt P28324-2 1-405); details: protein: recombinant; tags: N-terminal GST; dsDNA, one strand shown
T9 sequence: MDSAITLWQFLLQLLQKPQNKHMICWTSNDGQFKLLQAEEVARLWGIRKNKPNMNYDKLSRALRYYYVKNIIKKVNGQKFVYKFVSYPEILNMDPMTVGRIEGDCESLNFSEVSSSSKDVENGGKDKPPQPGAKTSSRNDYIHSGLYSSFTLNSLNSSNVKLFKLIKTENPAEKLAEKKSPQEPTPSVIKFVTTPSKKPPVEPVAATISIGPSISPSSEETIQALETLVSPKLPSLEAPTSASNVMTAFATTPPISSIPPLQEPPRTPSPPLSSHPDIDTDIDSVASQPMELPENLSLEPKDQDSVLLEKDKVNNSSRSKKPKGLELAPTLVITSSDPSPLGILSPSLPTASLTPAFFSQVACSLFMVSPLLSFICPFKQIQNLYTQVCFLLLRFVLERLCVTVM
Method in brief: as §1

ETV2 = molecular target: T10, ETV2 (Homo sapiens, UniProt O00321 1-342); details: protein: recombinant; tags: N-terminal GST; dsDNA, one strand shown
T10 sequence: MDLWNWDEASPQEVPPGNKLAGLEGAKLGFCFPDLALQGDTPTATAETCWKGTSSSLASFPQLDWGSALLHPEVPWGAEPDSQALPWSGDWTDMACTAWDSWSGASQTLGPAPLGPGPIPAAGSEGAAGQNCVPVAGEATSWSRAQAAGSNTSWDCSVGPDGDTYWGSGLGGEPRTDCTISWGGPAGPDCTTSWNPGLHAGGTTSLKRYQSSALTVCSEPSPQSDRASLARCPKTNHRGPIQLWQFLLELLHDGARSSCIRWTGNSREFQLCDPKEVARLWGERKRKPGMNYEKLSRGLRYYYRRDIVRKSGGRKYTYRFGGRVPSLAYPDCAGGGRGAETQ
Method in brief: as §1

ELF3 = molecular target: T11, ELF3 (Homo sapiens, UniProt P78545 1-371); details: protein: recombinant; tags: N-terminal GST; dsDNA, one strand shown
T11 sequence: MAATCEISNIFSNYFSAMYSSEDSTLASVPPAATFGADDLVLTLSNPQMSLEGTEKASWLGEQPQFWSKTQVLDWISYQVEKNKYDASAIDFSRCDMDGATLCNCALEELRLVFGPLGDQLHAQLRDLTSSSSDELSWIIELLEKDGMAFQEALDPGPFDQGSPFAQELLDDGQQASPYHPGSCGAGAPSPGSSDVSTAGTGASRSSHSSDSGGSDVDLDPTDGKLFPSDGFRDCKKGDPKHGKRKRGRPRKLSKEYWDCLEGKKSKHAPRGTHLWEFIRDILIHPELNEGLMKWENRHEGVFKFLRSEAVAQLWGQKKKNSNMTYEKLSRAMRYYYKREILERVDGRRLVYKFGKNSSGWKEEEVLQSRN
Method in brief: as §1

CRX = CRX (Homo sapiens, UniProt O43186 1-299); details: protein: recombinant; tags: N-terminal GST; dsDNA, one strand shown
Method in brief: as §1

ETV1 = ETV1 (Homo sapiens, UniProt P50549 1-477); details: protein: recombinant; tags: N-terminal GST; dsDNA, one strand shown
Method in brief: as §1

Sequence of HSF1 (Q00613 whole entry): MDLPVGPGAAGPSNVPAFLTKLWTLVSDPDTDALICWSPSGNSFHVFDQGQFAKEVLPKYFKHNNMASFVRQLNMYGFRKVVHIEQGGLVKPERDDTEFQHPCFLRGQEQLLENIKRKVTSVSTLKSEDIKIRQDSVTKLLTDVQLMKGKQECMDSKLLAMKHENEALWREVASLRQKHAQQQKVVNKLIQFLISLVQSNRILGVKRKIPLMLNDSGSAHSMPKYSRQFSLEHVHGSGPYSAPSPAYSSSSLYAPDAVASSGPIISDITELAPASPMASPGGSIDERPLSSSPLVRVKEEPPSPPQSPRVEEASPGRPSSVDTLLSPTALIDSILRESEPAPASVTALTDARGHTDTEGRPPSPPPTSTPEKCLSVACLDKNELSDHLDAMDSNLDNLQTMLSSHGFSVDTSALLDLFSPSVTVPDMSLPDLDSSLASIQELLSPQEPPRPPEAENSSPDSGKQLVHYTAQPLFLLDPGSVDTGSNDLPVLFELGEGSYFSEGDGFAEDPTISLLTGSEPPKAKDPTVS
Sequence of CRX (O43186 whole entry): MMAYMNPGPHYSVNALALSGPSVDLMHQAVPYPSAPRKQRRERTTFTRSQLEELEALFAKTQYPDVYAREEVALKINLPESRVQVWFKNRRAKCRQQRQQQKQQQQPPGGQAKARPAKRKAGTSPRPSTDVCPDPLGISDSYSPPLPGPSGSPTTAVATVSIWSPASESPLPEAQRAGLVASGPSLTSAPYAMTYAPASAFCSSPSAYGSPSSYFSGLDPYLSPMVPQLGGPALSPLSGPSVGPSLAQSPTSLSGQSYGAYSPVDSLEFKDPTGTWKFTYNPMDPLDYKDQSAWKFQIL
Sequence of ELF1 (P32519 whole entry): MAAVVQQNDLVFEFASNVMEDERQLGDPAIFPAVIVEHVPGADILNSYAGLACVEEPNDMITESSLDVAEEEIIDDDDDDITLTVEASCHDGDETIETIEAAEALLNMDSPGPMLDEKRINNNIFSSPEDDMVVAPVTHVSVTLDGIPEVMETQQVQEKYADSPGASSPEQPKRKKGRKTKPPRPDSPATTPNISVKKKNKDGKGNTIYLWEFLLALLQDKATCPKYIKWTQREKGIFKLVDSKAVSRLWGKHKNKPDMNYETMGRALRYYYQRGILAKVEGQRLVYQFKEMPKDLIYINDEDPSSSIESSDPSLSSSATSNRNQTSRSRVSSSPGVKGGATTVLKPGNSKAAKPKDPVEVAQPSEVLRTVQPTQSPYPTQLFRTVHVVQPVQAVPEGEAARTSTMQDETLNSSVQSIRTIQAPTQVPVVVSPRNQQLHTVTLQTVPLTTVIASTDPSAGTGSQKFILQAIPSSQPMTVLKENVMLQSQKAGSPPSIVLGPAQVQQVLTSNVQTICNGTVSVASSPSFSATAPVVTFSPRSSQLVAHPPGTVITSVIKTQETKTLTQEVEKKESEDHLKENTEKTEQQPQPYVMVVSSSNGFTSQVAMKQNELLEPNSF
Sequence of ETV1 (P50549 whole entry): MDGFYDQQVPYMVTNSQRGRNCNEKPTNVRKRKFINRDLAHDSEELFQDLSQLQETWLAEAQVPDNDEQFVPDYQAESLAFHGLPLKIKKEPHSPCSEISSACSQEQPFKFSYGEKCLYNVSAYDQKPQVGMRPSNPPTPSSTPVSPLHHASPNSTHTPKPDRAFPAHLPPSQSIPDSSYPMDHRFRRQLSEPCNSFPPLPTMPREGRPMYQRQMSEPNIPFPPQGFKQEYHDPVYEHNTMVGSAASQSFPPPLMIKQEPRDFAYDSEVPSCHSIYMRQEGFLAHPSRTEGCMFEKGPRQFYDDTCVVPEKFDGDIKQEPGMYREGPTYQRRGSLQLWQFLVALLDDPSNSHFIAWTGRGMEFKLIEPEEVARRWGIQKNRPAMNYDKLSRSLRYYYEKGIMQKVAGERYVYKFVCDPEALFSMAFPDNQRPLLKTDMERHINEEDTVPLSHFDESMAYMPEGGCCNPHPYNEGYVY
Sequence of ETV5 (P41161 whole entry): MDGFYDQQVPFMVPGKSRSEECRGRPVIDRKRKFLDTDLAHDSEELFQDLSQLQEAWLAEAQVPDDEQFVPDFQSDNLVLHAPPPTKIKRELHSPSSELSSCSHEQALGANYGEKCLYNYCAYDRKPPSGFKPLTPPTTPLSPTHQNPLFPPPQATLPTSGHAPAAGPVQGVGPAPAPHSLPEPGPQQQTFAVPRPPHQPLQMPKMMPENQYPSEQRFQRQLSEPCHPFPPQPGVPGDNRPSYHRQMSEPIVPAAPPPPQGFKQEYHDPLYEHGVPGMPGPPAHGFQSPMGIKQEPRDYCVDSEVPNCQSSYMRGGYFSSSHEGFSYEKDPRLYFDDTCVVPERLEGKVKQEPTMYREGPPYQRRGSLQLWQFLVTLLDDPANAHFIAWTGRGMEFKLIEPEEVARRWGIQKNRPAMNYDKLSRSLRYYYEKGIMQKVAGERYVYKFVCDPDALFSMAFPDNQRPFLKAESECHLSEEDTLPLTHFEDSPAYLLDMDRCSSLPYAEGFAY
Sequence of SPIB (Q01892 whole entry): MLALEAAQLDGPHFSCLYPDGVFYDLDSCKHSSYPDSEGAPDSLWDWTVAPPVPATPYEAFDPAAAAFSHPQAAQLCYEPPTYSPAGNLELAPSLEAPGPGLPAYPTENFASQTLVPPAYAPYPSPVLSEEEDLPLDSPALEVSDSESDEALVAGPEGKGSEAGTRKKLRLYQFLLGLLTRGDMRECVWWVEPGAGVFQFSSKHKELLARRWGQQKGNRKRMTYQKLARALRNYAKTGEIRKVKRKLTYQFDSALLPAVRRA
Sequence of ELF4 (Q99607 whole entry): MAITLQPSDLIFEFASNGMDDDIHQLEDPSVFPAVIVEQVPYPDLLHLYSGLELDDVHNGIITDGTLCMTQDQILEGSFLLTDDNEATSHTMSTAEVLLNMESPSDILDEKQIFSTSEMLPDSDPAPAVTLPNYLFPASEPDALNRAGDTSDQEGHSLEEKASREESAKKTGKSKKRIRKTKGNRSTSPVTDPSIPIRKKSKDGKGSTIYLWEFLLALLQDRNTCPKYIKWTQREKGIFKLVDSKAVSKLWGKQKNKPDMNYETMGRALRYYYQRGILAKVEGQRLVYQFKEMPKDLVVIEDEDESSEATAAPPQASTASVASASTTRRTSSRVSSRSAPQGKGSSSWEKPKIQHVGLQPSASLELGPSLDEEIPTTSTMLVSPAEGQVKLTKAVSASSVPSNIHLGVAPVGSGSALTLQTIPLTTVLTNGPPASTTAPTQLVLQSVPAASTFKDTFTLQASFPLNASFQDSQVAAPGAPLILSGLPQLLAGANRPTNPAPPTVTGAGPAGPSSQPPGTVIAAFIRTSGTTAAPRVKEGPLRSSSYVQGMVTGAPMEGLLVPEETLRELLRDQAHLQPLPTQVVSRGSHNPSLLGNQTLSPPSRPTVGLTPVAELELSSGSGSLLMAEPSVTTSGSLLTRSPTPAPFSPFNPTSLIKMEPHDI

With TCTTTG the binding signal (FLI1) was 1.18 fold enrichment (6-mer frequency, TF over GST control), the binding signal (ELK1) was 1.18 fold enrichment (6-mer frequency, TF over GST control) and the binding signal (GABPA) was 1.2 fold enrichment (6-mer frequency, TF over GST control). For the same sequence, the binding signal (ERG) was 1.25 fold enrichment (6-mer frequency, TF over GST control), the binding signal (ELF1) was 1.25 fold enrichment (6-mer frequency, TF over GST control) and the binding signal (EHF) was 1.21 fold enrichment (6-mer frequency, TF over GST control). The binding signal (SPI1) was 1.21 fold enrichment (6-mer frequency, TF over GST control), the binding signal (SPIB) was 1.05 fold enrichment (6-mer frequency, TF over GST control) and the binding signal (ELK3) was 1.31 fold enrichment (6-mer frequency, TF over GST control). The binding signal (FEV) was 1.09 fold enrichment (6-mer frequency, TF over GST control), the binding signal (ETV5) was 1.16 fold enrichment (6-mer frequency, TF over GST control) and the binding signal (HSF1) was 1.24 fold enrichment (6-mer frequency, TF over GST control). For the same sequence, the binding signal (SPIC) was 1.13 fold enrichment (6-mer frequency, TF over GST control), the binding signal (ELF4) was 1.17 fold enrichment (6-mer frequency, TF over GST control) and the binding signal (ELK4) was 1.2 fold enrichment (6-mer frequency, TF over GST control). For the same sequence, the binding signal (ETV2) was 1.05 fold enrichment (6-mer frequency, TF over GST control), the binding signal (ELF3) was 1.18 fold enrichment (6-mer frequency, TF over GST control) and the binding signal (CRX) was 1.27 fold enrichment (6-mer frequency, TF over GST control). The binding signal (ETV1) was 1.1 fold enrichment (6-mer frequency, TF over GST control).
